For test [1], the target named is Cellular tumor antigen p53 (Homo sapiens) (UniProt P04637). The test is described as follows: Primary qHTS for small molecule compounds that upregulate eGFP-tagged delta133p53alpha (in N-terminal) cells. (AID 2060322).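 For activation: series mostly up to about 56 µM; 0% = DMSO vehicle and 100% = reference activator.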 Note: nearly all actives have a fitted effect of over 75% in size. Conditions: NCI-H358 eGFP-delta133p53alpha fluorescence, 24 h; activation: active compounds read high. In a few lines: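 NCI-H358 cells pre-induced 24 h with 10 ng/ml doxycycline to express N-terminal eGFP-delta133p53alpha, then dosed 24 h at 37C without doxycycline; fixed, Hoechst-stained, GFP intensity by laser scanning cytometry, normalized to DMSO (0%) and 57.5 uM 5-azacytidine (100%).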
A general note: Quantitative high-throughput screening tests each substance at several concentrations.

Test [2] can be described thus: BET inhibitor-based combinations targeting novel dependencies in MECOM-rearranged (r) AML: SET-2 cell line (AID 2202231).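 For viability: plate controls were DMSO treated cells for no effect and wells without cells for full effect.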 Note: nearly all actives have a fitted effect of over 35% in size. Conditions: SET-2 AML cells viability, CellTiter-Glo luminescence, 48 h; viability: active compounds read low, concentration not given here. In a few lines:
(§1)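 Luminescent ATP readout (CellTiter-Glo) after 48 hr drug exposure gives viability. Curves span 11 concentrations and are normalized to DMSO and empty wells. Activity is reported as area under the curve and its Z-transform within each cell line.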
For orientation: Cellular ATP, detected with luciferase, serves as a proxy for viable cell number.

Test [3] can be described thus: BET inhibitor-based combinations targeting novel dependencies in MECOM-rearranged (r) AML: HNT-34 cell line (AID 2202234). Note: nearly all actives have a fitted effect of over 35% in size. In a few lines:
(§2)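 Luminescent ATP readout (CellTiter-Glo, 15 min at room temperature) after 48 hr drug exposure gave viability. Dose-response curves, normalized to DMSO and empty-well controls, were summarized as area under the curve and its mean-centred Z-score.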

Test [4] in a line: BET inhibitor-based combinations targeting novel dependencies in MECOM-rearranged (r) AML: UCSD-AML1 cell line (AID 2202235). Note: nearly all actives have a fitted effect of over 40% in size. In a few lines:
as §2

Test [5] is described as follows: BET inhibitor-based combinations targeting novel dependencies in MECOM-rearranged (r) AML: MV-4-11 cell line (AID 2202233). Note: nearly all actives have a fitted effect of over 45% in size. In a few lines: as §2
Test [6] can be described thus: BET inhibitor-based combinations targeting novel dependencies in MECOM-rearranged (r) AML: AML-191 cell line (AID 2202236; note: nearly all actives have a fitted effect of over 35% in size). Summed up:
as §1

The nature of test [7]: BET inhibitor-based combinations targeting novel dependencies in MECOM-rearranged (r) AML: AML-194 cell line (AID 2202237; note: nearly all actives have a fitted effect of over 40% in size). In a few lines: as §1

Values joined by “and” are separate entries in the source; they are usually repeats but may differ in a detail not shown here. Equal values may be shown once. Records with an inconclusive call do not appear. A number with no mark means an inactive call. Active and inactive are the calls of the source. Calls come from the whole dose curve; as a rule, active = well fitted curve in the direction sought with a large enough effect; inconclusive = small, poorly fitted or top-dose-only effect, or another doubt; inactive = no such curve, though single readings can be large; an effect the other way counts as inactive or inconclusive.

Usually viability stands for a read-out of living cells in per cent, often relative to untreated cells.
Potency is the fitted concentration of half-maximal effect.

Chain of Cellular tumor antigen p53 (Homo sapiens) (P04637 whole entry, looked up): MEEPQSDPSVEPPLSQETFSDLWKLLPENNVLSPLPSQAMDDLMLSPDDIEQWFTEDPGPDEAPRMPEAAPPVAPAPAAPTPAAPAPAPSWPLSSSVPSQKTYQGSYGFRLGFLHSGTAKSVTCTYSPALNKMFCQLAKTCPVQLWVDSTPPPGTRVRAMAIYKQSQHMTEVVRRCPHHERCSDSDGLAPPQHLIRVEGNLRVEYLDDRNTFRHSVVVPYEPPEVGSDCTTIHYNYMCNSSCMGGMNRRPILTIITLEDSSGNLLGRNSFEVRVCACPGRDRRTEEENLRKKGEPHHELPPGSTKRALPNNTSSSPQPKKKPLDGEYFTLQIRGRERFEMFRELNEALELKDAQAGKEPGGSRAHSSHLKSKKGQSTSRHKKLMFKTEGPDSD

For the compound `CC(=O)O[C@]1(C(C)=O)CC[C@H]2[C@@H]3C=C(C)C4=CC(=O)CC[C@]4(C)[C@H]3CC[C@@]21C`, the activation in test [1] is -26.8%. For the same compound, the viability in test [2] was 110%. Further, the Potency in test [3] is 18.6 µM (active). Moreover, the Potency entry in test [4] was “inactive”.

Take `Cc1cc(Nc2cc(NC(=O)c3c(Cl)cccc3Cl)ccn2)nc(N)n1`: the Potency was 34.3 µM (active) in test [1]; 3.32 µM (active) in test [2]; 0.332 µM (active) in test [5]; 0.296 µM (active) in test [4]; 0.263 µM (active) in test [6]; 0.332 µM (active) in test [7].

On to `Nc1[nH]c(=O)ncc1F`, for which the activation in test [1] is 10.9% and -17.3%. Besides, the viability in test [2] was 119%. Moreover, the Potency result in test [5], in test [3], in test [4], in test [6] and in test [7] was “inactive” each time.

`NCc1c[nH]c(=S)n1[C@H]1CCc2c(F)cc(F)cc2C1`: the activation in test [1] is -19.4%. Moreover, the viability in test [2] is 110%. Besides, the Potency entry in test [5] and in test [6] was “inactive” each time.

As for `Cc1cnc(C(=O)O)c[n+]1[O-]`, the activation in test [1] is -19.2%. For the same compound, in test [2], the viability was 122%. The Potency result in test [5], in test [4], in test [6] and in test [7] was “inactive” throughout.

Consider `CCCC1OC2C[C@@H]3[C@H]4CCC5=CC(=O)C=C[C@]5(C)[C@H]4C(O)C[C@]3(C)[C@]2(C(=O)CO)O1` (some centres not stated), for which, in test [1], the activation is 16.2%. The viability in test [2] was 98.3%. The Potency in test [5] is 20.9 µM (active); in test [6], 0.0295 µM (active). Further, the Potency entry in test [4] was “inactive”.

As to `O=C(O)c1ccc(-c2c[nH]c3ncc(-c4ccccc4)cc23)cc1C1CCCC1`, in test [1], the activation is -17.5%. For the same compound, the viability in test [2] was 89.8%. Moreover, the Potency in test [5] was 2.95 µM (active). For the same compound, in test [4], the Potency result is “inactive”.

Turning to `N[C@H](CSC(c1ccccc1)(c1ccccc1)c1ccccc1)C(=O)O`, in test [1], the activation was -3.21%. Further, the viability in test [2] is 109%. The Potency entry in test [5], in test [4] and in test [7] was “inactive” in each case.

Take `O=C(O)c1cc(O)c2c(c1)C(=O)c1cccc(O)c1C2=O`: in test [1], the activation is -15.1%. Besides, the viability in test [2] was 115%. Moreover, the Potency entry in test [5], in test [4], in test [6] and in test [7] was “inactive” in each case.

In the case of `Oc1ccc(-c2ccc(-c3cc(Nc4cccc(CNC5CC5)c4)n[nH]3)cc2)c(O)c1`, the Potency in test [1] is 43.2 µM (active); in test [2] it was 7.42 µM (active); in test [5] it was 1.18 µM (active); in test [3] it was 3.72 µM (active); in test [4], 2.35 µM (active); in test [6], 2.95 µM (active). Besides, the Potency in test [7] was 3.72 µM (active).

For the compound `CCn1c(-c2nonc2N)nc2c(C#CC(C)(C)O)ncc(OC[C@H]3CCCNC3)c21`, the activation in test [1] was -17.2%. For the same compound, the viability in test [2] was 101%. Besides, the Potency is 18.6 µM (active) in test [5], 16.6 µM (active) in test [3] and 20.9 µM (active) in test [7].

For the compound `O=c1[nH]c(=O)n([C@H]2C[C@H](O)[C@@H](CO)O2)cc1I`, the activation in test [1] was -6.69%. For the same compound, the Potency was 3.72 µM (active) in test [2], 18.6 µM (active) in test [5], 20.9 µM (active) in test [4] and 16.6 µM (active) in test [7].

For the compound `Cc1cc(OCCCS(C)(=O)=O)cc(C)c1-c1cccc(COc2ccc3c(c2)OC[C@H]3CC(=O)O)c1`, the activation in test [1] is 5.3%. Further, the viability in test [2] is 98.7%. The Potency entry in test [5], in test [3], in test [6] and in test [7] was “inactive” each time.

As for `CC(C)C[C@H](CC(=O)O)C(=O)N[C@@H](Cc1c[nH]c2ccccc12)C(=O)N[C@@H](C)c1ccccc1`, the activation in test [1] was -21.8%. Besides, in test [2], the viability is 104%. Also, in test [5], the Potency result is “inactive”. For the same compound, the Potency in test [7] was 18.6 µM (active).

With `Oc1ccc(C2=Cc3ccc(O)cc3OC2)cc1`, the activation in test [1] is 5.86%. The Potency in test [2] is 2.09 µM (active); in test [5] it was 0.662 µM (active); in test [3] it was 1.18 µM (active); in test [4] it was 1.32 µM (active); in test [6], 2.95 µM (active); in test [7], 10.5 µM (active).

For the compound `O=c1c(O)c(-c2ccc(O)cc2)oc2cc(O)cc(O)c12`, the activation in test [1] is 36.9%. In addition, the viability in test [2] was 105%. For the same compound, the Potency is 9.34 µM (active) in test [5] and 14.8 µM (active) in test [6]. In addition, the Potency result in test [4] and in test [7] was “inactive” each time.

For the compound `C=C1c2cccc(O)c2C(O)=C2C(=O)[C@@]3(O)C(O)=C(C(N)=O)C(=O)[C@@H](N(C)C)[C@@H]3[C@@H](O)[C@H]12`, the activation in test [1] was 22.8%. Also, the viability in test [2] is 86.7%. Besides, the Potency entry in test [5], in test [4], in test [6] and in test [7] was “inactive” throughout.

`O=c1ncn2nc(Sc3ccc(F)cc3F)ccc2c1-c1c(Cl)cccc1Cl`: the activation in test [1] was 2.34%. Moreover, the Potency in test [2] was 20.9 µM (active); in test [5] it was 20.9 µM (active); in test [6] it was 29.5 µM (active). Moreover, the Potency entry in test [7] was “inactive”.

Turning to `CC(=O)NC(CS)C(=O)O` (configuration not stated), the activation in test [1] is 60.6%. Further, in test [2], the viability is 104%. Besides, the Potency entry in test [5], in test [4], in test [6] and in test [7] was “inactive” in each case.

In the case of `CCC(C)(C)C(=O)O[C@H]1C[C@@H](C)C=C2C=C[C@H](C)[C@H](CC[C@@H]3C[C@@H](O)CC(=O)O3)[C@H]21`, the activation in test [1] is -16.4% and -15.4%. For the same compound, the viability in test [2] was 103%. For the same compound, the Potency in test [5] was 18.6 µM (active). In addition, the Potency result in test [6] and in test [7] was “inactive” in each case.

Turning to `COc1cc2c(cc1OC)CC(=O)N(CCCN(C)C[C@H]1Cc3cc(OC)c(OC)cc31)CC2`, in test [1], the activation is -11.1%. Besides, the viability in test [2] was 111%. The Potency entry in test [5], in test [4], in test [6] and in test [7] was “inactive” throughout.

With `CCN(c1ccccc1)c1cc(NC)[n+](C)c(C)n1`, in test [1], the activation is 3.67%. Further, in test [2], the viability was 117%. Further, the Potency result in test [5], in test [3], in test [4], in test [6] and in test [7] was “inactive” throughout.
